{"source": "PubChem BioAssay (NCATS)", "note": "Results filed as inconclusive are left out. A call without a number means that no potency is given here. The source made the active and inactive calls. Calls come from the whole dose curve; as a rule, active = well fitted inhibition curve with a large enough effect; inconclusive = small, poorly fitted or top-dose-only effect; inactive = no such curve, though single readings can be large or run the other way.", "data": [{"molecular_target": "Retinaldehyde dehydrogenase 3 (Homo sapiens) (UniProt P47895)", "test": "qHTS for Inhibitors of the Aldehyde Dehydrogenase Family (ALDH1A3) Primary screen (AID 2061315)", "settings": "ALDH inhibition qHTS; series mostly up to 56 µM", "values": [{"smiles": "CC(C)=CC1C[C@](C)(O)[C@@H]2[C@H]3CCC4[C@@]5(C)CC[C@H](O[C@@H]6OC[C@H](O)[C@H](O[C@@H]7O[C@H](CO[C@@H]8O[C@H](CO)[C@@H](O)[C@H](O)[C@H]8O)[C@@H](O)[C@H](O)[C@H]7O)[C@H]6O[C@@H]6O[C@@H](C)[C@H](O)[C@@H](O)[C@H]6O)C(C)(C)[C@@H]5CC[C@@]4(C)[C@@]34CO[C@@]2(C4)O1", "note": "(stereo partly drawn)", "Potency": "inactive"}, {"smiles": "CC1(C)C[C@H]2C3=CCC4[C@@]5(C)CC[C@H](O[C@H]6O[C@H](C(=O)O)[C@@H](O)[C@H](O)[C@H]6O[C@H]6O[C@H](CO)[C@@H](O)[C@H](O)[C@H]6O[C@@H]6O[C@H](CO)[C@@H](O)[C@H](O)[C@H]6O)[C@](C)(CO)C5CC[C@@]4(C)[C@]3(C)CC[C@@]2(C)[C@H](O[C@@H]2OC[C@H](O)[C@H](OC3O[C@H](CO)[C@@H](O)[C@H](O)[C@H]3O)[C@H]2O)[C@@H]1O", "note": "(stereo partly drawn)", "activity change, negative = inhibition": "14.7% [at 11.2 µM] (inactive)"}, {"smiles": "CC/C=C\\CC1C(=O)C=CC1(CCCCC1CCC(=O)O1)OC(C)=O", "note": "(stereo not drawn)", "Potency": "inactive"}, {"smiles": "C=C1CCC[C@]2(C)CC[C@@H](C(=C)C(=O)O)[C@H](O)[C@@H]12", "Potency": "inactive"}, {"smiles": "C=CCc1ccc(O[C@@H]2O[C@H](CO[C@@H]3O[C@@H](C)[C@H](O)[C@@H](O)[C@H]3O)[C@@H](O)[C@H](O)[C@H]2O)cc1", "Potency": "inactive"}, {"smiles": "CC(=O)N[C@H]1[C@H](O[C@H]2CC[C@@]3(C)C(CC[C@]4(C)C3CC=C3C5CC(C)(C)CC[C@]5(C(=O)O)C(O)C[C@]34C)C2(C)C)O[C@H](CO[C@@H]2O[C@H](C)[C@H](O)[C@H](O)[C@H]2O[C@@H]2OC[C@@H](O)[C@H](O)[C@H]2O)[C@@H](O)[C@@H]1O", "note": "(stereo partly drawn)", "Potency": "inactive"}, {"smiles": "C[C@@H]1CCO[C@H]2Cn3cc(C(=O)NCc4ccc(F)cc4F)c(=O)c(O)c3C(=O)N12", "Potency": "inactive"}, {"smiles": "Cc1ccccc1NC(=O)Nc1ccc(CC(=O)N(C)[C@@H](CC(C)C)C(=O)NCC[C@H](NC(=O)[C@@H]2CCCN2S(=O)(=O)c2cc(Cl)cc(Cl)c2)C(=O)O)cc1", "Potency": "inactive"}, {"smiles": "C1=Cc2ccccc2C(=C2CCN(CCCCc3nn[nH]n3)CC2)c2ccccc21", "Potency": "inactive"}, {"smiles": "O=C(c1ccccn1)N(Cc1cccs1)C1(C(=O)NC2CCCCC2)CCCCC1", "Potency": "inactive"}, {"smiles": "CC(=O)O[C@@H]1[C@@H](OC(C)=O)[C@H](C)O[C@@H](O[C@H]2[C@@H]3C=CO[C@@H](O[C@@H]4O[C@H](CO)[C@@H](O)[C@H](O)[C@H]4O)[C@@H]3[C@@]3(CO)O[C@@H]23)[C@@H]1OC(=O)/C=C/c1ccccc1", "Potency": "inactive"}, {"smiles": "C=C1CCC2[C@](C)(CCC[C@@]2(C)C=O)[C@H]1CC/C(C)=C/CO", "note": "(stereo partly drawn)", "Potency": "inactive"}, {"smiles": "C=C1C(=O)O[C@@H]2/C=C(\\C)CC/C=C(\\C)CC[C@@H]12", "Potency": "inactive"}, {"smiles": "CC1C(=O)CC2C3CCC(C(=O)O)C12CC3(C)CO", "note": "(stereo not drawn)", "Potency": "inactive"}, {"smiles": "COC1CC(OC2CCC3(C)C(=CCC4C3C(OC(C)=O)C(OC(=O)/C=C/c3ccccc3)C3(C)C(C(C)O)CCC43O)C2)OC(C)C1OC1CC(OC)C(OC2OC(C)C(OC3OC(CO)C(O)C(O)C3O)C(OC)C2O)C(C)O1", "note": "(stereo not drawn)", "activity change, negative = inhibition": "9.46% [at 11.2 µM] (inactive)"}, {"smiles": "CC(=O)O[C@H](C[C@@H](C)[C@H]1C(=O)[C@H](O)[C@@]2(C)[C@@H]3CCC4C(C)(C)[C@@H](O[C@@H]5OC[C@H](O)[C@H](O)[C@H]5O)CC[C@@]45C[C@@]35CC[C@]12C)[C@@H]1OC1(C)C", "note": "(stereo partly drawn)", "Potency": "inactive"}, {"smiles": "CC(=O)O[C@@H]1C[C@@]2(C)C(CC[C@]3(C)C2CC=C2C4CC(C)(C)CC[C@]4(C(=O)O)CC[C@]23C)C(C)(C)[C@H]1O", "note": "(stereo partly drawn)", "Potency": "inactive"}, {"smiles": "C[C@H]1CC[C@@]2(OC1)O[C@H]1CC3C4CC[C@H]5C[C@@H](O)CC[C@]5(C)C4CC(=O)[C@]3(C)[C@H]1[C@@H]2C", "note": "(stereo partly drawn)", "Potency": "inactive"}, {"smiles": "CC1CCC2(C(=O)O)CCC3(C)C(=CCC4C5(C)CCC(O)C(C)(C(=O)O)C5CCC43C)C2C1(C)O", "note": "(stereo not drawn)", "Potency": "inactive"}, {"smiles": "COc1c2ccoc2cc2oc(CO[C@@H]3O[C@H](CO)[C@@H](O)[C@H](O)[C@H]3O)cc(=O)c12", "Potency": "inactive"}, {"smiles": "C#C[C@]1(OC(C)=O)CC[C@H]2[C@@H]3CCC4=C[C@@H](OC(C)=O)CC[C@@H]4[C@H]3CC[C@@]21C", "Potency": "inactive"}, {"smiles": "CC1(C)CCC2(C(=O)O)CCC3(C)C(=CCC4C5(C)CCC(O)C(C)(CO)C5C(O)CC43C)C2C1", "note": "(stereo not drawn)", "Potency": "inactive"}, {"smiles": "COC(=O)C1=CO[C@@H](O[C@@H]2O[C@H](CO)[C@@H](O)[C@H](O)[C@H]2O)[C@@H]2[C@@H](C(=O)O)CC[C@H]12", "Potency": "inactive"}]}]}
